Laboratory results reported in publication PMC4336329 (PLoS ONE, 2015).
The campaign covered roughly 310,000 compounds. About 14,000 (4.5%) showed an effect of 50% or more. Effects have a minus sign here. What follows is part of a selection rich in strong results, with near analogues and random picks from the rest.

Biological target: human ether-à-go-go-related gene (hERG) potassium channel (human, UniProt Q12809)
Assay: primary screen, population patch clamp on CHO cells stably expressing hERG; higher = less effect of the substance
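Note: peak tail current of the secondary pulse compared with the same well before compound.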

human ether-à-go-go-related gene (hERG) potassium channel, sequence (Q12809 whole entry, looked up): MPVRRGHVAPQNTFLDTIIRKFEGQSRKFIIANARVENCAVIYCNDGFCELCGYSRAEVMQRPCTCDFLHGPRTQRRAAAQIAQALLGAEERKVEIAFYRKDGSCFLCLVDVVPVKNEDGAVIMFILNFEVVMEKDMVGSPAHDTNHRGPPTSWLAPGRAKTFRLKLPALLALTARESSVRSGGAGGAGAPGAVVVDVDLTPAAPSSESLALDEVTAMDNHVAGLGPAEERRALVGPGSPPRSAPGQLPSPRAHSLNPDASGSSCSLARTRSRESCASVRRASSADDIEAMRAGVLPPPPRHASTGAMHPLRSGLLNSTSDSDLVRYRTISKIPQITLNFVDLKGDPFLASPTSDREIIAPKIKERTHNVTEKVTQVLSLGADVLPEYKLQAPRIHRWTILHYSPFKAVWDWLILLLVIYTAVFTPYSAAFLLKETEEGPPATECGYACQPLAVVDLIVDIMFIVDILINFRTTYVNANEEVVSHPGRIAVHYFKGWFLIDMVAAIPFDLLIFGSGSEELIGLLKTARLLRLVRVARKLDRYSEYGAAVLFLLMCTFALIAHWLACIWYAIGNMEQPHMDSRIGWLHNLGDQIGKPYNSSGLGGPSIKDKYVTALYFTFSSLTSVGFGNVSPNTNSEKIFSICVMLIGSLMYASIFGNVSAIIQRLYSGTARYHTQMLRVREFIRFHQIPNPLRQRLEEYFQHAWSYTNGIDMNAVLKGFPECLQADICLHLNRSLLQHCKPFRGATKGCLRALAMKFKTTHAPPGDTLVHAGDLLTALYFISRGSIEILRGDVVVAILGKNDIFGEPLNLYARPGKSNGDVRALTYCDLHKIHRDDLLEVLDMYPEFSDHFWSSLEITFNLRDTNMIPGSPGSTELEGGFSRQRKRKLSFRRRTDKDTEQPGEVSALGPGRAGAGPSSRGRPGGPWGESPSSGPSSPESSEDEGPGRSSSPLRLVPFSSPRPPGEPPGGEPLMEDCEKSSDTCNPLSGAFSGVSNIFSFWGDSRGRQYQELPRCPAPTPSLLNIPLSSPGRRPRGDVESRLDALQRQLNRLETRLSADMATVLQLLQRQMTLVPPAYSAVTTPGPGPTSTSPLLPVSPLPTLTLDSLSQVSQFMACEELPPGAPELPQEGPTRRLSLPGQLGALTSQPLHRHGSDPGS

SMILES | hERG current change (%, negative = inhibition) at 10uM [%]
Cc1cccc(N2CCN(C(=O)c3c(C)nn(Cc4ccccc4Cl)c3C)CC2)c1C | -0.851
COc1ccc(CCNC(=O)CCN2C(=O)[C@@H]3Cc4ccccc4CN3C2=O)cc1 | -28.3
Cc1ccc(C(=O)Nc2ccc(NC(=O)c3ccc(C)o3)cc2)o1 | -1.94
COc1ccccc1CC(=O)NCCc1c[nH]c2ccccc12 | 5.81
Cl.N=c1sccn1CC(=O)Nc1ccc(S(=O)(=O)N2CCOCC2)cc1 | -5.32
O=C(CSc1nn(-c2ccc(F)cc2)c(=S)s1)N1CCN(C(=O)c2ccco2)CC1 | -75
COCCNC(=O)CNC(=S)N(CCCN1CCOCC1)Cc1cccs1 | 14.1
O=C(Cn1cnc2c(nnn2Cc2ccccc2)c1=O)c1ccccc1 | -8
COc1ccc(C(=O)OCCNC(=O)c2c(Cl)nc3ccccn23)cc1.Cl | -6.58
CCCCCC(=O)N1CC2(CC(c3cccc(NC(=O)c4ccccc4)c3)=NO2)C[C@@H]1C(N)=O (stereo partly shown) | -54.6
COc1ccc(NC(=O)/C(C#N)=C\c2cc(C)n(-c3ccc4c(c3)OCO4)c2C)cc1 | 3.77
O=c1oc2cccnc2n1CCS(=O)(=O)c1ccc(F)cc1 | 9.29
Cc1ccc(OCc2cc(C(=O)N3CCN(c4ccccc4)CC3)no2)cc1C | -0.317
Cc1ccccc1N1C(=O)C(Oc2ccc(Cl)cc2)C1CNCCCOC(C)C (stereo not shown) | -53.4
Cc1c(NP(=O)(c2ccc(Br)cc2)c2ccc(Br)cc2)c(=O)n(-c2ccccc2)n1C | -65.7
CCN1CCN(CCCNC(=O)c2cc3c(=O)oc4ccc(C)cc4c3s2)CC1 | -19.1
CC(C)(C)NC(=O)CCCSc1nc2ccccc2s1 | -24.4
CC1CCC(NC(=O)c2nn(C)c3c2CSc2ccccc2-3)CC1 (stereo not shown) | 3.11
COc1ccccc1N1CCN(C(=O)c2ccc(Cn3c(=S)[nH]c4cc5c(cc4c3=O)OCO5)cc2)CC1 | 21.3
Cc1cc(C(=O)COC(=O)c2cccn2C)c(C)n1Cc1ccco1 | 21.4
COc1ccc(NC(=O)CC(C)CC(=O)NCc2ccccc2)c(OC)c1 (stereo not shown) | -0.642
O=C(c1cc([N+](=O)[O-])ccc1Cl)N1CCN(c2ccccc2)CC1 | -6.43
O=C(NCc1ccc(F)cc1)c1cccnc1C(=O)O | 13.5
O=C(CSc1ccccc1C(=O)O)NC1CCCCCCC1 | 17.6
COc1cccc(/C(O)=C2/C(=O)C(=O)N(Cc3ccco3)C2c2ccncc2)c1 (stereo not shown) | 15.2
CCOc1cc(/C=N/n2cnnc2)ccc1OS(=O)(=O)c1ccccc1 | -57.7
O=C(NCCCN1CCN(c2ccc(F)cc2)CC1)C1CCCN(c2ncnc3c2nc2n3CCCCC2)C1 (stereo not shown) | -66.3
O=C(CN(Cc1ccco1)S(=O)(=O)c1cccs1)Nc1ccccc1C(F)(F)F | -32.8
